Data reported in PubChem BioAssay AID778 (Sanford-Burnham Center for Chemical Genomics, 2007).
Screen size: about 96,000 compounds; about 20,000 (21%) were called active. A selection follows. Unmarked numbers belong to inactive results.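 Rule for the calls: active = CYP2C19 inhibition above a set limit at 5 µM in the primary screen (cut at about 50% in these data); inactive = the rest.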

biological target: Cytochrome P450 2C19 (Homo sapiens) (UniProt P33261); assay: blockers of cytochrome P450 2C19 activity – biochemical, luminescence, ADME assay, primary screen (AID 778); conditions: CYP2C19 Supersomes, luciferin-H EGE luminescence, 30 min; at 5 µM; hits give high values;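 note: plate controls were negative control wells for no effect and 2.5 mM tranylcypromine positive control for full effect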
Sequence (P33261 whole entry, looked up): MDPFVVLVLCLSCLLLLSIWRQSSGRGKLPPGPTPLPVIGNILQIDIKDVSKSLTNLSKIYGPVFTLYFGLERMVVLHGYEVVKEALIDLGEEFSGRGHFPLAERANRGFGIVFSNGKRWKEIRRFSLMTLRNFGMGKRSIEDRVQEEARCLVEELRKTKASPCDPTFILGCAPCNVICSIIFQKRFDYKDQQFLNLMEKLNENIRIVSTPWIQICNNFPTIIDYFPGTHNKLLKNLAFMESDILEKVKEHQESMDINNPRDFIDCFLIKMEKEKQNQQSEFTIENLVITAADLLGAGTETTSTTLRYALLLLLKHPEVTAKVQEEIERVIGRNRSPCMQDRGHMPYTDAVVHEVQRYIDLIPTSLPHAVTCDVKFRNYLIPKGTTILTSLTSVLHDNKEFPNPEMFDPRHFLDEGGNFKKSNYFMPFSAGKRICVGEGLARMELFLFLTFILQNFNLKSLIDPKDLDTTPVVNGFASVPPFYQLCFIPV

First: CCOC(=O)CSc1nnc(NC(=O)c2cccc(S(=O)(=O)N3CCCCC3)c2)s1
Second: CCOC(=O)CSc1nnc(NC(=O)c2cccc(S(=O)(=O)N3CCCC3)c2)s1
The inhibition of the first is higher: 7.4% for the first, 2.1% for the second.

Going from `COC(=O)c1ccc(S(=O)(=O)c2ccc(C(=O)OC)s2)s1` to `COc1ccc2nc(NC(=O)c3ccc(Br)s3)sc2c1`, the inhibition falls from 24.5% to 6.2%.

Going from `CCOC(=O)C1CCCN(C(=O)C2CCN(c3nnc(-n4cccc4)s3)CC2)C1` (configuration not stated) to `CCOC(=O)C1CCCN(C(=O)c2ccc(CS(=O)(=O)c3ccc(Br)cc3)o2)C1` (configuration not stated), the inhibition rises from 5.1% to 34.7%.

Compared with `CCc1ccc(NC(=O)CS(=O)CC(=O)NCCCc2ccccc2)cc1` (configuration not stated), `COc1ccc(C(=O)NC(=S)NNC(=O)CCc2ccccc2)cc1` is lower in inhibition: 2.7% for the first, -0.6% for the second.

Compared with `CCOC(=O)C1(Cc2ccc(O)cc2)NC(c2ccccc2F)C2C(=O)N(C)C(=O)C21` (configuration not stated), `CCOC(=O)c1ccc(N2C(=O)CC(N(C)Cc3ccccc3)C2=O)cc1` (configuration not stated) is higher in inhibition: -4.2% for the first, -4% for the second.

Compared with `COc1ccccc1NC(=O)CSc1nnc(Cn2nnc(-c3ccccc3)n2)n1-c1ccccc1`, `O=C(Cn1nnc(-c2ccccc2)n1)NCc1ccccc1` is higher in inhibition: 27.4% for the first, 45.4% for the second.

First: CCCn1c(SCC(=O)Nc2cccc(C(=O)OCC)c2)nnc1-c1ccoc1C
Second: Cc1cccc(NC(=O)Cn2cc(C(=O)c3ccco3)c3ccccc32)c1
The inhibition of the first is higher: 32.5% for the first, -13.3% for the second.

First: CCOc1ccc2nc(NC(=O)CSc3nc4c(c(=O)n(C)c(=O)n4C)n3CC)sc2c1
Second: Cc1c(NC(=O)C(C)OC(=O)c2cc3c4ccccc4n(C)c3s2)c(=O)n(-c2ccccc2)n1C (configuration not stated)
The inhibition of the first is higher: 32.4% for the first, 3.3% for the second.

Going from `COc1ccc(S(=O)(=O)N2CCN(c3ncnc4c(-c5ccccc5)nsc34)CC2)cc1` to `O=C1c2cccnc2C(Nc2ccc(S(=O)(=O)N3CCCCCC3)cc2)N1Cc1ccccc1` (configuration not stated), the inhibition rises from 38.2% to 40.6%.

First: Cc1ccnc(-n2sc3ccccc3c2=O)n1
Second: Cc1cc(C(=O)Nc2c(C)n(C)n(-c3ccccc3)c2=O)cs1
The inhibition of the first is higher: 9.8% for the first, -14% for the second.

First: Cc1cc(NC(=O)CN2CCCC(C)C2)n(-c2nc3ccccc3s2)n1 (configuration not stated)
Second: CCOC(=O)C1CCCN(Cc2nc(N)nc(Nc3ccc(C)cc3)n2)C1 (configuration not stated)
The inhibition of the first is lower: -3.6% for the first, 6.3% for the second.

First: Cc1c(NC(=O)c2coc(=O)c(Br)c2)c(=O)n(-c2ccccc2)n1C
Second: COC(=O)Nc1c(C)n(C)n(-c2ccccc2)c1=O
The inhibition of the first is lower: -16.3% for the first, -13.8% for the second.

First: COc1cc(OC)nc(NC(=O)CCl)n1
Second: COC(=O)c1cc(Cl)c(NC(=O)c2ccco2)cc1OC
The inhibition of the first is lower: -19.8% for the first, 9.4% for the second.

Compared with `CCN1C(=O)/C(=C\N2CCOCC2)SC1=S`, `O=C(CN1CCN(c2ccccn2)CC1)NCc1cccs1` is higher in inhibition: 10.7% for the first, 34.7% for the second.

Compared with `CN(C)/C=C(/C(=O)c1ccc(Cl)cc1)S(=O)(=O)c1ccccc1`, `O=C(Nc1ncc2c(n1)-c1ccccc1OC2)c1ccc(Cl)cc1` is lower in inhibition: 27.2% for the first, 12.7% for the second.

First: Cc1ccc(S(=O)(=O)N2CCN(C(=O)CCC(=O)NC3CCCc4ccccc43)CC2)cc1 (configuration not stated)
Second: CCOC(=O)N1CCN(C(=O)c2ccc(S(=O)(=O)c3ccc(C)cc3)c(NC(C)=O)c2)CC1
The inhibition of the first is higher: 23.8% for the first, 5.6% for the second.

First: Cc1cc2c(c(=O)n1Cc1ccco1)C(c1ccccc1)C(C#N)=C(N)O2 (configuration not stated)
Second: O=C(C1=C(O)C(=O)N(Cc2ccccc2)C1c1ccco1)c1ccco1 (configuration not stated)
The inhibition of the first is higher: 21.9% for the first, -22.3% for the second.

Compared with `Cc1ccc(S(=O)(=O)NCc2cn3ccsc3n2)c(C)c1`, `COC(=O)Cn1c2ccc(C)cc2c2nc(C)sc21` is lower in inhibition: 11.3% for the first, -3.3% for the second.

First: Cc1ccc2nc(Nc3ccccc3O)nc(-c3ccccc3)c2c1
Second: O=C(Cc1cccc2ccccc12)Nc1ccc2oc(-c3ccccc3)nc2c1
The inhibition of the first is higher: 10.3% for the first, 5.7% for the second.

First: COc1ccc(NC(=O)c2sccc2SCC#N)cc1
Second: COc1ccc(Nc2nc(-c3ccccc3)cs2)cc1
The inhibition of the first is lower: 24.1% for the first, 35.2% for the second.

First: Cc1ccc(-c2nnc(-c3ccc(NC(=O)c4cccs4)cc3)o2)cc1
Second: O=C(Nc1ccc2oc(-c3ccc4ccccc4c3)nc2c1)c1cccs1
The inhibition of the first is higher: 22.1% for the first, -16.3% for the second.

Compared with `Cc1ccc(Cc2cncc(O)c2)cc1S(=O)(=O)O`, `CCCCOc1ccc(-c2ncc(C(=O)OCC)c(N)n2)cc1` is lower in inhibition: 1.6% for the first, -11.5% for the second.

Compared with `Fc1ccc(-c2ccc(-c3nn4c(-c5ccco5)nnc4s3)o2)cc1`, `Cc1ccc2[nH]c(=O)c(-c3nc4c(C)cccn4c3NCc3ccco3)cc2c1` is lower in inhibition: 47.8% for the first, -0.9% for the second.

First: COc1ccccc1N(CC(=O)N1CCCCC1)S(=O)(=O)c1ccccc1
Second: CS(=O)(=O)N(CC(=O)N1CCN(Cc2ccccc2)CC1)c1ccc2c(c1)OCCO2
The inhibition of the first is higher: 25.2% for the first, 17.4% for the second.

Compared with `CCOC(=O)N1CCN(C(=O)c2ccc3c(c2)N(Cc2ccc(C)cc2)CCS3)CC1`, `Cc1ccc(S(=O)(=O)Cn2nnnc2CN2CCN(Cc3ccc4c(c3)OCO4)CC2)cc1` is lower in inhibition: 30% for the first, 24.5% for the second.

Going from `O=c1ccn(Cc2ccccc2Cl)cc1` to `O=S1(=O)CCN(Cc2ccccc2Cl)CC1`, the inhibition rises from -3% to 35.5%.

Going from `S=c1[nH]nc(-c2ccc(Cl)cc2)n1CC1CCCO1` (configuration not stated) to `O=C(NCC1CCCO1)C(C(=O)c1ccccc1)n1cc(Cl)ccc1=O` (configuration not stated), the inhibition falls from 41.3% to -6.7%.

Compared with `COCCCNC(=O)Cn1cc(C(=O)C2CC2)c2ccccc21`, `COC(=O)Cn1cc(C(=O)c2cccs2)c2ccccc21` is lower in inhibition: 32.1% for the first, 26% for the second.

Compared with `CCCCCCC(=O)N(O)C1CC(=O)N(c2ccccc2)C1=O` (configuration not stated), `CN(Cc1ccccc1)C(=O)CCNC(=O)Cn1cnc2ccccc2c1=O` is lower in inhibition: 27.1% for the first, -11.7% for the second.

Going from `CC1=C(C(N)=O)C(c2sccc2C)n2nnnc2N1` (configuration not stated) to `CCOC(=O)CSc1nccc(N(C)C)c1C#N`, the inhibition rises from 7.6% to 25.5%.

First: Cc1nnc(SCC(=O)NC(=O)NC2CCCC2)n1N
Second: Cc1nnc(NC(=O)CCCOc2ccccc2)s1
The inhibition of the first is lower: 3.5% for the first, 24.7% for the second.

First: c1cnc(Nc2nc(-c3ccc4ccccc4c3)cs2)nc1
Second: NS(=O)(=O)c1ccc(Nc2nc(-c3ccccc3)cs2)cc1
The inhibition of the first is lower: -3.4% for the first, 28.5% for the second.

Compared with `Clc1ccc(Nc2nc(-c3cccs3)cs2)nc1`, `CCCc1ccc(OCC(=O)NNC(=S)NC(=O)c2ccco2)cc1` is higher in inhibition: 0.8% for the first, 8.7% for the second.

First: CC(C)(C)n1nnnc1C(c1ccc(F)cc1)N1CCN(Cc2ccc3c(c2)OCO3)CC1 (configuration not stated)
Second: Cc1cccc(NC(=O)c2ccc(OCC(=O)NCc3ccccc3)cc2)c1C
The inhibition of the first is higher: 25.1% for the first, -8% for the second.

First: O=C(CCCOc1ccccc1)NCc1ccco1
Second: O=C(CCCOc1ccccc1)Nc1cccc(C(=O)O)c1
The inhibition of the first is higher: 36.6% for the first, 1.2% for the second.

Compared with `O=C(O)CCC(=O)NCc1ccc(C(=O)O)cc1`, `O=C(CCC(=O)OCc1cccc(C(=O)Oc2ccccc2)c1)Nc1cccc2ccccc12` is higher in inhibition: 3.2% for the first, 3.8% for the second.

Work on `O=C(NCCc1ccccc1)c1ccc(OCCOc2ccccc2)cc1` yielded an inhibition of -7.8%.

For `CCOC(=O)C1=C(CC)Nc2ccccc2N=C1NC(=O)c1cccc(S(=O)(=O)N2CCCC2)c1`, the inhibition was 54.2% (active).
With `CCOC(=O)C1CCCN(C(=O)c2cncc(Br)c2)C1` (configuration not stated) the inhibition was 82.7% (active).
For `COc1ccccc1NC(=O)CSc1nnc(-c2ccoc2C)n1CCc1ccccc1`, the inhibition was 59.8% (active).
In the case of `CCn1c(SCC(=O)Nc2nc3ccc(OC)cc3s2)nnc1-c1ccoc1C`, the inhibition is reported as 51% (active).
`Cc1cc(C)cc(N(C(C)C(=O)Nc2c(C)n(C)n(-c3ccccc3)c2=O)S(C)(=O)=O)c1` (configuration not stated) was tested, and the inhibition was 62% (active).
In the case of `Cc1cc(C)cc(N(CC(=O)Nc2c(C)n(C)n(-c3ccccc3)c2=O)S(C)(=O)=O)c1`, the inhibition is reported as 63.2% (active).
`CC1=C(C(=O)Nc2ccccc2)C(c2cccs2)C(C#N)=C(SCC#N)N1` (configuration not stated) was tested, and the inhibition was 88.8% (active).
For `CCOC(=O)N1CCN(C(=O)c2ccc(CN(c3ccc(C)c(C)c3)S(C)(=O)=O)cc2)CC1`, the inhibition was 57.3% (active).
With `CCOC(=O)N1CCN(C(=O)CN(c2ccc(C)c(C)c2)S(=O)(=O)c2ccccc2)CC1` the inhibition was 63.2% (active).
With `O=C1c2ccccc2C(O)N1Cc1ccccc1Cl` (configuration not stated) the inhibition was 80.7% (active).
With `O=C1c2ccccc2C(O)N1Cc1ccccc1` (configuration not stated) the inhibition was 60.9% (active).
With `CCCCCC(=O)Nc1ccc2oc(-c3ccncc3)nc2c1` the inhibition was 77.7% (active).
In the case of `O=C(Cn1cc(C(=O)c2cccs2)c2ccccc21)NCc1cccs1`, the inhibition is reported as 91.3% (active).
In the case of `COC(=O)c1cn(CC(=O)NCc2cccs2)c2ccccc12`, the inhibition is reported as 71.1% (active).
`CCOC(=O)C(Sc1ncc(C#N)c(N)n1)C(C)C` (configuration not stated) was tested, and the inhibition was 52.1% (active).
With `c1ccc(Nc2nc(-c3ccncc3)cs2)nc1` the inhibition was 98.6% (active).
In the case of `Oc1ccc(-c2csc(Nc3cccnc3)n2)cc1`, the inhibition is reported as 78.4% (active).
For `CC(Oc1ccc2ccccc2c1)C(=O)NNC(=S)NC(=O)c1ccco1` (configuration not stated), the inhibition was 56.8% (active).
In the case of `Fc1ccccc1C(c1nnnn1Cc1ccc2c(c1)OCO2)N1CCN(Cc2ccccc2)CC1` (configuration not stated), the inhibition is reported as 62.9% (active).
`Cc1cc(C)c2[nH]c(=O)c(C(c3nnnn3Cc3ccc4c(c3)OCO4)N3CCCC3)cc2c1` (configuration not stated) was tested, and the inhibition was 68.4% (active).
`O=C(CCC(=O)OCC(F)(F)C(F)F)NCc1ccccc1` was tested, and the inhibition was 71.6% (active).
In the case of `O=C(NCCOc1ccccc1)c1ccccc1`, the inhibition is reported as 60.7% (active).
In the case of `O=C(CCOc1ccccc1)NCc1ccccc1`, the inhibition is reported as 57.6% (active).
In the case of `CN(C)C(CNC(=O)CCCOc1ccccc1)c1ccco1` (configuration not stated), the inhibition is reported as 84.2% (active).
